In the library only some 7.3% were active in any assay of this set; here they are far more common.
FMDV antiviral: High Throughput Screening for Foot and Mouth Disease Virus Antivirals; FMDV antiviral cell-based qHTS; Potency, µM (top dose mostly 57.9 µM), without a hit: top-dose activity change, negative = inhibition, usual class: inhibitors; actives 1.2% (n = 410,000); calls by dose curve; tested in HEK293T cells; note: read-out not given here; potency is the fitted concentration of half-maximal effect; nearly all actives have a fitted effect of over 45% in size
HCMV inh: qHTS Assay for inhibitors of the human cytomegalovirus (HCMV) | HFF cells, HCMV-luciferase reporter, 72 h; active compounds read low | AID 1259415, 2018 | actives 4.5% (n = 410,000) | activity change, negative = inhibition, % at 57.5 µM; in the data active = activity change below about -60%; inconclusive = no clear call, values can overlap the other calls; inactive = above about -39%
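Human foreskin fibroblasts infected with luciferase-reporter HCMV at MOI 1 PFU/cell, compounds at two doses. Luciferase measured 72 h post infection; normalized to buffer-only basal and Salinomycin (10uM) controls.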
VACV mCherry inh: qHTS for Stage-Specific Inhibitors of Vaccinia Orthopoxvirus: mCherry Reporter Primary qHTS | Vaccinia virus mCherry reporter infection, fluorescence | Potency, µM (top dose mostly 36.5 µM), inactives show at the top dose activity change, negative = inhibition, actives largely listed as inhibitors | actives 0.63% (n = 310,000) | AID 720579, 2013; calls by dose curve; tested in A549 cells; note: potency is the fitted concentration of half-maximal effect; nearly all actives have a fitted effect of over 35% in size
VACV Venus inh: qHTS for Stage-Specific Inhibitors of Vaccinia Orthopoxvirus: Venus Reporter Primary qHTS. Vaccinia virus Venus reporter expression, fluorescence. Potency, µM (titrated, usually from 36.5 µM), inactives show top-dose activity change, negative = inhibition, most hits filed as inhibitors. actives 0.46% (n = 330,000); calls by dose curve; tested in A549 cells; note: potency is the fitted concentration of half-maximal effect; nearly all actives have a fitted effect of over 30% in size
HCV inhibitor: qHTS Assay for Inhibitors of Hepatitis C Virus (HCV) | Huh7.5.1 HCVcc-Cre infection, luciferase reporter, 44 h | Potency, µM (doses to about 41.8 µM), inactives show at the highest dose activity change, negative = inhibition, actives largely listed as inhibitors | actives 3.4% (n = 340,000) | AID 651820, 2012; active = well fitted inhibition curve with a large enough effect; inconclusive = small, poorly fitted or top-dose-only effect, or another doubt; inactive = no such curve, though single readings can be large or run the other way; note: potency is the fitted concentration of half-maximal effect
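Seed cells (1,000/well) for 4 h; treat with compound and infect with HCVcc-Cre, moi about 0.5. Incubate 44 h, then detect luciferase activity.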
Starred values were filed as active, the others as inactive; i = inactive; ? = inconclusive; / = no result given; [ ] = dose if it differs, or a comment. % is set by controls: 0 for no effect and ±100 for the full control effect.

SMILES	FMDV antiviral	HCMV inh	VACV mCherry inh	VACV Venus inh	HCV inhibitor
CCS(=O)(=O)c1ccc(OC)c(N=Nc2ccc(O)c3ncccc23)c1	?	?	?	-23%	?
COc1cc2c(cc1OC)C(C)N(C(=O)c1cc3c(s1)-c1c(C)cccc1OC3)CC2 (centres undefined)	-18%	?	/	/	?
Cc1ccc(CNc2ncnc3c2c(-c2ccccc2)cn3-c2cccc(Cl)c2)cc1	-26%	-7	-7%	-8%	/
Cc1ccnc2c1ccc1cccnc12	-8%	-98*	4.5µM*	?	2.2µM*
CCNC(=S)Nc1ccc(S(=O)(=O)Nc2cc(C)nc(C)n2)cc1	13%	25	-5%	-17%	10%
CC(OC(=O)CSc1ccc(F)cc1)C(=O)NC1(C#N)CCCCC1 (centres undefined)	-2%	3	-13%	-11%	14%
CC(C)(C)n1c(O)c2n(c1=O)Cc1ccccc1N=C2c1ccccc1	-21%	6	i	1%	/
CCN(C[C@H]1N[C@@](Cc2ccccc2)(C(=O)OC)[C@H]2C(=O)N(Cc3ccccc3)C(=O)[C@@H]12)S(=O)(=O)c1ccc(C)cc1	?	-11	-16%	-22%	7.1µM*
Cc1cccc(C(=O)N2CCCC(c3nc(-c4ccc(F)cc4)no3)C2)c1 (centres undefined)	-22%	7	-27%	-16%	13µM*
COc1ccc(OCC(=O)NNc2c3ccccc3nc3ccccc23)cc1	22µM*	-75*	-22%	?	6.3µM*
Cc1onc(-c2c(Cl)cccc2Cl)c1C(=O)NC1CCCCC1	-20%	2	-10%	-11%	13µM*
COCCN(CCOC)C(=S)Nc1ccccc1	6%	-16	-12%	-17%	1.8µM*
O=S(=O)(NCCSc1nnnn1-c1ccccc1)c1ccc(F)cc1	-6%	-61*	-7%	-8%	/
CC(C)C(OC(=O)C1=Cc2ccccc2OC1)C(=O)NCC1CCCO1 (centres undefined)	1%	0	-7%	2%	-17%
CCOc1cc(/C=N/O)ccc1OCc1ccc(F)cc1	5%	-30	i	-22%	7.1µM*
N#CCCn1c(=O)c(-c2cccs2)nc2cnc(OCc3ccccc3)nc21	3%	/	/	/	/
O=C(c1ccc2nc[nH]c2c1)N1CCN(c2ncc(C(F)(F)F)cc2Cl)CC1	?	-70*	?	?	?
Cc1cc(C)n(-c2nnc(Nc3ccc(C)c(Cl)c3)c3ccccc23)n1	0%	-98*	-1%	-19%	/
Cc1ccccc1NCC(=O)N=Nc1c(O)[nH]c2ccc([N+](=O)[O-])cc12	-25%	-83*	/	/	-22%
Cc1ccc2cc3c(N)nn(C(=O)c4cccc(F)c4)c3nc2c1	-1%	-11	-24%	-12%	/
CCn1c(SCC(=O)Nc2ccc3c(c2)oc2ccccc23)nnc1-c1ccc(N)cc1	?	?	/	/	11µM*
CC(C)c1nnc(NC(=O)c2nc(S(=O)(=O)Cc3ccc(F)cc3)ncc2Cl)s1	-21%	-102*	i	-6%	?
CCOc1ccc(C2=Nn3c(nnc3-c3ccccc3)SC2)cc1Cl	11%	-102*	i	?	-16%
CC(=O)c1ccc(N2CCN(C(=O)C3CCN(S(=O)(=O)c4cccc5nonc45)CC3)CC2)cc1	-19%	5	1%	2%	/
COc1cc(Nc2nn(-c3ccc(OC(F)(F)F)cc3)nc2C(C)=O)cc(OC)c1	0%	-24	-9%	-3%	/
SMILES	FMDV antiviral	HCMV inh	VACV mCherry inh	VACV Venus inh	HCV inhibitor
Cc1ccc(-n2ncc(C(=O)Nc3ccc(Cl)cc3)c2C2CCNCC2)cc1C	-23%	-70*	?	?	?
Cc1ccccc1CNC(=O)CCS(=O)(=O)c1cc2c3c(c1)CCN3C(=O)CC2	-21%	-2	-8%	1%	/
COc1ccc(-n2nc(C(=O)N(C)C)nc2-c2ccccc2)cc1	13%	9	i	-14%	22%
CC1CC(C)CN(C(=O)COC(=O)COc2ccc(C#N)cc2)C1 (centres undefined)	-10%	4	i	-8%	?
Cc1nc2cc(C(=O)OCC(=O)N(CC(C)C)C3CCS(=O)(=O)C3)ccc2n1-c1ccccc1 (centres undefined)	42%	-96*	/	/	?
Cc1ccc(S(=O)(=O)c2cc3c(=O)n4ccccc4nc3n(C3CCCC3)c2=N)cc1	-11%	8	-14%	-17%	5µM*
COc1ccccc1N1CCN(C(=O)c2cc3c(=O)n(Cc4cccnc4)ccc3nc2C)CC1	-17%	10	-5%	-7%	/
CCOc1ccc(NCc2cccn2-c2nnc(N3CCC(C(=O)NCCCN4C(C)CCCC4C)CC3)s2)cc1 (centres undefined)	-16%	?	?	-20%	?
